The supplement of paper PMC10849652
Of roughly 7,900 targets only a part is listed; those with a hit were picked by preference. About 0.6% of all pairs of compound and target were hits. Unmarked numbers belong to inactive results.

Experiments:
Test in all cases: log2 fold change, soluble protein after heating vs DMSO (PISA); higher = thermal stabilisation; K562 cells, 10 uM, 30 min; active = over 0.2 and 3.5 SD of the protein, either way, in both replicates (recomputed)
IRAK-1-4 Inhibitor I = compound: C1COCCN1CCN2C3=CC=CC=C3N=C2NC(=O)C4=CC(=CC=C4)[N+](=O)[O-] [IRAK-1-4 Inhibitor I]
In short: (§1)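 For each measurement, 10 μM compound was applied for 30 min to K562 cells at 2×10^6 cells/mL. Aliquots were heated for 3 min across 48°C-58°C, pooled, and extracted in PBS with 0.5% NP-40 at 4°C; the supernatant after 21,000xg for 90 min was soluble protein. This was quantified by TMTpro 16plex LC-MS/MS with channel sums equalised, and thermal stability was reported relative to control samples from duplicates, on a log2 fold-change scale.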

ibrutinib = compound: C=CC(=O)N1CCC[C@@H](n2nc(-c3ccc(Oc4ccccc4)cc3)c3c(N)ncnc32)C1 [ibrutinib]
In short: as §1

[1] = compound: CC(=O)c1cnc2ccc(-c3cc(Cl)c(O)c(Cl)c3)nc2c1N[C@H]1CC[C@H](CN(C)C)CC1
In short: as §1

ralimetinib = compound: CC(C)(C)Cn1c(N)nc2ccc(-c3[nH]c(C(C)(C)C)nc3-c3ccc(F)cc3)nc21 [ralimetinib]
In short: as §1

[2] = compound: CC(C)(O)CC(=O)NCCn1ccc2ncnc(Nc3ccc(Oc4cccc(C(F)(F)F)c4)c(Cl)c3)c21
In short: as §1

[3] = compound: CC(C)C1=C2N=C(C=C(N2N=C1)NCC3=CC=CC=C3)NCCCCCCN
In short: as §1

[4] = compound: CC(C)C[C@@H](C=O)NC(=O)[C@H](CC(C)C)NC(=O)[C@H](CC(C)C)NC(=O)OCc1ccccc1
In short: as §1

pinometostat = compound: CC(C)N(C[C@H]1O[C@@H](n2cnc3c(N)ncnc32)[C@H](O)[C@@H]1O)[C@H]1C[C@@H](CCc2nc3cc(C(C)(C)C)ccc3[nH]2)C1 [pinometostat]
In short: as §1

[5] = compound: CC1=C(C(CC(=O)N1)C2=CC=C(C=C2)C(F)(F)F)C(=O)NC3=C(C=C4C(=C3)C=NN4)F
In short: as §1

[6] = compound: CC1=C(C2=C(C=C1)C(=O)C3=CC=CC=C3N2CCCN)C
In short: as §1

[7] = compound: CC1=C(C=C(C=C1)NC(=O)C2=CC(=CC=C2)C(C)(C)C#N)NC3=CC4=C(C=C3)N=CN(C4=O)C
In short: as §1

[8] = compound: CC1=C(C=C(C=C1)NC(=O)C2=CC(=CC=C2)N(C)C)NC(=O)C3=CC=C(C=C3)O
In short: as §1

[9] = compound: CC1=CC=C(C=C1)SC2=C3C=C(SC3=CN=C2)C(=O)N
In short: as §1

[10] = compound: CC1=NC(=CC=C1)C2=C(N=C(N2)C(C)(C)C)C3=CC4=NC=CN=C4C=C3
In short: as §1

Nexturastat A = compound: CCCCN(Cc1ccc(C(=O)NO)cc1)C(=O)Nc1ccccc1 [Nexturastat A]
In short: as §1

vemurafenib = compound: CCCS(=O)(=O)Nc1ccc(F)c(C(=O)c2c[nH]c3ncc(-c4ccc(Cl)cc4)cc23)c1F [vemurafenib]
In short: as §1

[11] = compound: CCCS(=O)(=O)Nc1ccc(F)c(C(=O)c2c[nH]c3ncc(Cl)cc23)c1F
In short: as §1

[12] = compound: CCCc1cc(C)[nH]c(=O)c1CNC(=O)c1cc(-c2ccnc(N3CCN(C)CC3)c2)cc2c1cnn2C(C)C
In short: as §1

givinostat = compound: CCN(CC)Cc1ccc2cc(COC(=O)Nc3ccc(C(=O)NO)cc3)ccc2c1 [givinostat]
In short: as §1

barasertib = compound: CCN(CCCOc1ccc2c(Nc3cc(CC(=O)Nc4cccc(F)c4)[nH]n3)ncnc2c1)CCOP(=O)(O)O [barasertib]
In short: as §1

Sequence of UniProt Q9UBV8 (Q9UBV8 whole entry, looked up): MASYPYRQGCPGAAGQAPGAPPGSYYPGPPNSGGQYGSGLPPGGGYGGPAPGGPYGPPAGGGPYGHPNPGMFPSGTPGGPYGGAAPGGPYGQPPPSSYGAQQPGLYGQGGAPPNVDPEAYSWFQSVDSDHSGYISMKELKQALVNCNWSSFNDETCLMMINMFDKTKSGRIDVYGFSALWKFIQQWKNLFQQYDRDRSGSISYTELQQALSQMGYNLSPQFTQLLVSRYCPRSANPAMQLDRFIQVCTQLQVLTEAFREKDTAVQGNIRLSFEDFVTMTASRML
Sequence of UniProt Q9Y3C6 (Q9Y3C6 whole entry, looked up): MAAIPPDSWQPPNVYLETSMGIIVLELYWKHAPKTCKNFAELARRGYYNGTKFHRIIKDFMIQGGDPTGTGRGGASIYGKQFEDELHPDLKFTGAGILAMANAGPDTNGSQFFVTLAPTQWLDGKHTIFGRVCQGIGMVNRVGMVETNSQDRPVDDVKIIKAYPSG
Sequence of UniProt Q8TCG2 (Q8TCG2 whole entry, looked up): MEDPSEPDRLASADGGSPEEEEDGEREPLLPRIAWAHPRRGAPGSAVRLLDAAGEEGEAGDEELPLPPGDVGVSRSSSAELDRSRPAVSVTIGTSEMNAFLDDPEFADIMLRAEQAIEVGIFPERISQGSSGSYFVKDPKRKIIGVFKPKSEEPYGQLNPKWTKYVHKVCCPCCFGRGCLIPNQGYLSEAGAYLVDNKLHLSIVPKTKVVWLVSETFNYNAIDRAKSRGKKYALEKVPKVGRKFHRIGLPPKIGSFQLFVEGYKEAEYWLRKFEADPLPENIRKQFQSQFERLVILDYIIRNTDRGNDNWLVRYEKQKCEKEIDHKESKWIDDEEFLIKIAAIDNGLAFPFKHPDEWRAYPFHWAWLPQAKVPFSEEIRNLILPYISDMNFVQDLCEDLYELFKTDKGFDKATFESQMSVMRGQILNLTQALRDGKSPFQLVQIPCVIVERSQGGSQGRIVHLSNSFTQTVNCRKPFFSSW
Sequence of UniProt Q15111 (Q15111 whole entry, looked up): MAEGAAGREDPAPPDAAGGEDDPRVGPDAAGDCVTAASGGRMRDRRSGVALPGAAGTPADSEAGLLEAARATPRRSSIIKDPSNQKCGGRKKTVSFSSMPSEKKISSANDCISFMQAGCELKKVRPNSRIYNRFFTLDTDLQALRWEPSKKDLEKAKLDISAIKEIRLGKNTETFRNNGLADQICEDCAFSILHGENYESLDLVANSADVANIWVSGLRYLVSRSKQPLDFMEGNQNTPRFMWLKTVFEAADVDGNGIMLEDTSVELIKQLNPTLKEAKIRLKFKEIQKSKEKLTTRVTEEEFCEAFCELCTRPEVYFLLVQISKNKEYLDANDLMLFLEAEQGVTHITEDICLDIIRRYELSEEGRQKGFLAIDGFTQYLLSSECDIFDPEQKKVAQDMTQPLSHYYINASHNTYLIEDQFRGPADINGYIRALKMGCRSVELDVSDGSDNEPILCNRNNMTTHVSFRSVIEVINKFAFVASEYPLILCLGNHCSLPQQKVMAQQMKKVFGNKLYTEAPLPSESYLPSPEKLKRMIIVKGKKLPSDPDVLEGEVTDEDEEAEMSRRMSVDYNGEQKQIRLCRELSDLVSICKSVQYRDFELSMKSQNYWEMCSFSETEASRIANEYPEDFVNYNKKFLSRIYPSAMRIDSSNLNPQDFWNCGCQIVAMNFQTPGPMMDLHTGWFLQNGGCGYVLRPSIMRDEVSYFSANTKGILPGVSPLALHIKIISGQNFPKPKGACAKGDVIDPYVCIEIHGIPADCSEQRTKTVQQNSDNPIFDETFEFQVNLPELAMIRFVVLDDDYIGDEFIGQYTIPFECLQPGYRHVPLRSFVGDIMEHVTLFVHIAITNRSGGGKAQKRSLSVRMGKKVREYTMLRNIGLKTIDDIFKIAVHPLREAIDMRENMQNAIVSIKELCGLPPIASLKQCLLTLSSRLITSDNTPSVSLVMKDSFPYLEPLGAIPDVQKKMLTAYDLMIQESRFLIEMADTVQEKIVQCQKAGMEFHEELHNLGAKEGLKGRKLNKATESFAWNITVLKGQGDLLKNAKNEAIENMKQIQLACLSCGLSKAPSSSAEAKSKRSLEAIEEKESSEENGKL
Sequence of UniProt Q5VU43 (Q5VU43 whole entry, looked up): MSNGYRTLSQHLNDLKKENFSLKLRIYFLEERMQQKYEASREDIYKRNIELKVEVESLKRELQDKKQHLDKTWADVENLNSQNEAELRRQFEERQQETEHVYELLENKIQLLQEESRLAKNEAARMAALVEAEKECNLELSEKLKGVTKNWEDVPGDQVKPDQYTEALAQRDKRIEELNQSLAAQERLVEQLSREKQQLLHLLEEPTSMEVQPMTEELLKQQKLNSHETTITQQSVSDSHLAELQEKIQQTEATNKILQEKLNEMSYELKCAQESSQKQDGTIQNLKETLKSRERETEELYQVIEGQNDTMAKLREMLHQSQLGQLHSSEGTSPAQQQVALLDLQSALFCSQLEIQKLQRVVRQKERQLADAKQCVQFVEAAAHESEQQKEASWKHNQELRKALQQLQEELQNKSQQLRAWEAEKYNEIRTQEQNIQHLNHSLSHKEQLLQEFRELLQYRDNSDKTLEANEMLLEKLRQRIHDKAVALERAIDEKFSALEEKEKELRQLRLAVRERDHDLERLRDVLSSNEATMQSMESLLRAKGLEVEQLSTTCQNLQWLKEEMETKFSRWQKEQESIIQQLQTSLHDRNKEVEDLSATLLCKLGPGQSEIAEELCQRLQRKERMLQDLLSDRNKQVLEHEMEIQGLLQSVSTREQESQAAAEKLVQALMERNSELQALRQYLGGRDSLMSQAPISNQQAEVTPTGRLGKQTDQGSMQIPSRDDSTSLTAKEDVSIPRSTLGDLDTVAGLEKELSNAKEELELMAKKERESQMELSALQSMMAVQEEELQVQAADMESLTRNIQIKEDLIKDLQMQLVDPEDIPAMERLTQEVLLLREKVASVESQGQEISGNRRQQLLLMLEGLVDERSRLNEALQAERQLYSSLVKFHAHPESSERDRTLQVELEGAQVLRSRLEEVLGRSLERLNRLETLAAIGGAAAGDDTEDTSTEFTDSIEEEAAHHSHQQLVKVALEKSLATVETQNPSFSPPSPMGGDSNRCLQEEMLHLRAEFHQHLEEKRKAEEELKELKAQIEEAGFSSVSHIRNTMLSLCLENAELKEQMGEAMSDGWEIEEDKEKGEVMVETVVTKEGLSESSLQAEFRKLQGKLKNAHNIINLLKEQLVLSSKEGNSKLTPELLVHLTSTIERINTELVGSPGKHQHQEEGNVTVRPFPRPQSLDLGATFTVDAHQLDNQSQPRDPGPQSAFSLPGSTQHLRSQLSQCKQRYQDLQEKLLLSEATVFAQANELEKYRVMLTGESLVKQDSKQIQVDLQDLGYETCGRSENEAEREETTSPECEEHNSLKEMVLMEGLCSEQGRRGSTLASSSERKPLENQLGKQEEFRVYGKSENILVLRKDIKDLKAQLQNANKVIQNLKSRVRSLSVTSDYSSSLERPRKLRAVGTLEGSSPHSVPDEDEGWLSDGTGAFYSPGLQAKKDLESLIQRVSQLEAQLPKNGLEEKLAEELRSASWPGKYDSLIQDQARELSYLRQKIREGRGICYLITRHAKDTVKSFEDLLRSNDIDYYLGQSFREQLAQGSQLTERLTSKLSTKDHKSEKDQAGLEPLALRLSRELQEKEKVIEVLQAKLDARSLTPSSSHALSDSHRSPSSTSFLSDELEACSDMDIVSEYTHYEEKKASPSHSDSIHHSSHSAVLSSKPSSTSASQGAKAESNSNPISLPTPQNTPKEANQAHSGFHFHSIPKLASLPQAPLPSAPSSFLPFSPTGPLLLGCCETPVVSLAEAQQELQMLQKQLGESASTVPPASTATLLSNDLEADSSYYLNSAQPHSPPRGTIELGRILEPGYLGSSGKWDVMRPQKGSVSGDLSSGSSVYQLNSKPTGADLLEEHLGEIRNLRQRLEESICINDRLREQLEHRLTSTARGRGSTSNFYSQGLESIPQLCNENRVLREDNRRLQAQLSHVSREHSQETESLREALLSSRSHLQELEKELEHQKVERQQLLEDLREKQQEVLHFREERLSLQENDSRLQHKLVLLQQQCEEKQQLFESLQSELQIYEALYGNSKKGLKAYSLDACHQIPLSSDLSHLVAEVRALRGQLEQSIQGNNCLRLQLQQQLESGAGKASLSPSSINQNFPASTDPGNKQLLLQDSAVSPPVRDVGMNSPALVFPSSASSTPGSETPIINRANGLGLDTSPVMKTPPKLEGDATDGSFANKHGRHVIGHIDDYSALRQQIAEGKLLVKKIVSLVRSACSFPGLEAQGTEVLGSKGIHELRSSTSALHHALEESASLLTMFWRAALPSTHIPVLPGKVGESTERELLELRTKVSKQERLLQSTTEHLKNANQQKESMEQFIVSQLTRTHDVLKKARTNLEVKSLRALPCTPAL
Sequence of UniProt Q9BTU6 (Q9BTU6 whole entry, looked up): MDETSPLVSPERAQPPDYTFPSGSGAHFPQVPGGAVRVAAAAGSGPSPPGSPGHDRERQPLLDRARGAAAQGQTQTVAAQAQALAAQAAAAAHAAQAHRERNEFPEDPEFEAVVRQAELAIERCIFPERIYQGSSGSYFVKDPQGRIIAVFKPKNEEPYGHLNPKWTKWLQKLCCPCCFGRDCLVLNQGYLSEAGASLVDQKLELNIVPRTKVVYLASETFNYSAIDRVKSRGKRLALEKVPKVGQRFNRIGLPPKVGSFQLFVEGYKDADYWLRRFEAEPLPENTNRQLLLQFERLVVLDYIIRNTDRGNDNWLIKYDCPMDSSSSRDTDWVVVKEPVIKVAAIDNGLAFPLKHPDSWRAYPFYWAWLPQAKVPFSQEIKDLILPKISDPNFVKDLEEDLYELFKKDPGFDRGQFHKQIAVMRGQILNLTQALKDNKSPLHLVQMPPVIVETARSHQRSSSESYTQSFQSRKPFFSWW

| Target | log2 fold change (IRAK-1-4 Inhibitor I) | log2 fold change (ibrutinib) | log2 fold change [1] | log2 fold change (ralimetinib) | log2 fold change [2] | log2 fold change [3] | log2 fold change [4] | log2 fold change (pinometostat) | log2 fold change [5] | log2 fold change [6] | log2 fold change [7] | log2 fold change [8] | log2 fold change [9] | log2 fold change [10] | log2 fold change (Nexturastat A) | log2 fold change (vemurafenib) | log2 fold change [11] | log2 fold change [12] | log2 fold change (givinostat) | log2 fold change (barasertib) |
| --- | --- | --- | --- | --- | --- | --- | --- | --- | --- | --- | --- | --- | --- | --- | --- | --- | --- | --- | --- | --- |
| PPIL1 (UniProt Q9Y3C6) | -0.046 | -0.011 | 0.225 (active) | -0.02 | -0.038 | 0.08 | 0.09 | 0.082 | 0.004 | 0.172 | -0.002 | 0.023 | 0 | -0.024 | 0.025 | -0.045 | 0.027 | -0.016 | -0.038 | 0.033 |
| PRKAG1 isoform 3 (UniProt P54619) | 0.042 | -0.019 | -0.266 (active) | 0.001 | -0.011 | -0.067 | -0.025 | 0.015 | 0.079 | 0.013 | -0.042 | -0.006 | 0.007 | 0.037 | -0.01 | 0.026 | 0.002 | -0.026 | 0.014 | 0.013 |
| PNPLA2 (UniProt Q96AD5) | -0.006 | 0.166 | -0.116 | -0.009 | 0.044 | -0.184 | 0.121 | -0.018 | -0.083 | -0.004 | 0.009 | -0.017 | -0.003 | 0.008 | -0.021 | -0.017 | 0.053 | 0.026 | 0.036 | -0.092 |
| PMM1 (UniProt Q92871) | -0.06 | 0.039 | -0.011 | -0.024 | 0.014 | 0.187 | 0.019 | -0.037 | 0.02 | 0.049 | -0.164 | 0.007 | -0.037 | 0.027 | -0.037 | -0.007 | -0.012 | -0.165 | -0.013 | -0.003 |
| POGLUT1 (UniProt Q8NBL1) | -0.032 | -0.03 | -0.047 | 0.162 | 0.058 | 0.055 | -0.106 | 0.026 | 0.009 | 0.016 | -0.063 | -0.027 | -0.081 | -0.024 | -0.025 | -0.139 | -0.034 | 0.043 | 0.052 | -0.022 |
| PGGHG (UniProt Q32M88) | 0.018 | 0.045 | -0.013 | 0.136 | 0.05 | 0.044 | 0.008 | -0.054 | -0.124 | -0.027 | 0.017 | -0.127 | 0.197 | -0.003 | 0 | -0.044 | -0.091 | -0.175 | -0.003 | 0.001 |
| PPT1 (UniProt P50897) | 0.041 | 0.049 | 0.008 | -0.072 | 0.039 | -0.406 (active) | 0.048 | -0.036 | 0.018 | -0.06 | -0.017 | 0.009 | 0.046 | 0.013 | -0.081 | 0 | -0.003 | -0.107 | -0.022 | -0.017 |
| PKN2 (UniProt Q16513) | -0.017 | -0.054 | -0.797 (active) | 0.085 | -0.042 | -0.051 | 0.085 | 0.141 | -0.025 | -0.016 | 0.104 | -0.005 | 0.018 | -0.012 | 0.042 | 0.05 | 0.086 | 0.032 | 0.034 | 0.106 |
| PMM2 (UniProt O15305) | 0.025 | -0.025 | 0.012 | -0.1 | 0.009 | 0.089 | -0.032 | -0.029 | 0.012 | -0.015 | -0.102 | 0.021 | -0.014 | -0.009 | -0.124 | -0.04 | -0.009 | -0.055 | 0.015 | 0.003 |
| PEF1 (UniProt Q9UBV8) | 0.003 | -0.002 | -0.03 | -0.057 | -0.092 | -0.094 | -0.085 | -0.041 | -0.014 | 0.085 | -0.011 | -0.075 | 0.027 | 0.013 | 0.032 | 0.008 | 0.073 | -0.045 | 0.022 | 0.122 |
| PGM3 isoform 4 (UniProt O95394) | -0.007 | -0.016 | -0.091 | 0.016 | -0.08 | -0.097 | -0.002 | 0.012 | -0.021 | 0.02 | 0.013 | -0.073 | 0.021 | 0.04 | -0.01 | 0.017 | 0.04 | 0.008 | -0.044 | 0.017 |
| PI4K2B (UniProt Q8TCG2) | 0.035 | -0.004 | 0.042 | -0.04 |  | -0.131 | -0.017 | 0.053 | 0.135 | 0.003 | -0.082 | -0.002 |  | -0.013 |  | 0.059 |  | 0.144 | 0.019 | 0.146 |
| PDCD4 (UniProt Q53EL6) | -0.043 | -0.05 | 0.271 | -0.042 | -0.091 | -0.194 | -0.015 | -0.046 | -0.123 | -0.17 | 0.029 | -0.043 | 0.012 | 0.016 | -0.11 | 0.083 | 0.107 | -0.06 | 0.103 | 0.002 |
| PI4K2A (UniProt Q9BTU6) | 0.01 | -0.018 | -0.026 | -0.072 | -0.062 | -0.158 | -0.002 | -0.024 | -0.005 | -0.006 | -0.037 | -0.02 | 0.004 | 0.023 | -0.005 | 0.023 | 0.015 | -0.036 | -0.008 | -0.011 |
| PLCL1 (UniProt Q15111) | -0.007 | 0.31 | 0.08 | 0.125 | -0.329 | -0.102 | 0.089 | 0.365 | -0.086 | -0.193 | 0.056 | -0.061 |  | 0.03 | 0.253 | 0.068 |  | 0.159 | 0.21 | 0.205 |
| PDE4DIP isoform 4 (UniProt Q5VU43) | -0.006 | 0.001 | 0.045 | 0.011 | -0.08 | 0.035 | 0.087 | -0.05 | 0.069 | 0.088 | -0.027 | -0.049 | -0.012 | -0.044 | 0.358 (active) | -0.034 | -0.01 | -0.023 | 0.021 | 0.083 |
| PGK2 (UniProt P07205) | 0.039 | -0.003 | 0.004 | -0.07 | 0.008 |  | 0.063 | -0.032 | 0.096 | -0.037 | 0.019 | 0.058 | -0.075 | 0.05 | 0.039 | -0.084 | -0.051 | -0.006 |  | -0.046 |
